Test results published in PubChem BioAssay (NCATS).
Inconclusive results are not listed. Activity calls are given as the source filed them. Unless noted, the call rests on the fitted dose curve.

How the values were obtained:
[1] = Primary qHTS for inhibitors of SARS-S pseudo-typed particle cell entry (AID 1479145); further: nearly all actives have a fitted effect of over 45% in size
[2] = Primary qHTS for Huh7 cytotoxicity: counterscreen for inhibitors of MERS-S pseudotyped particle cell entry (AID 1479147); details: outcome: dose series up to 57.1 µM unless noted
[3] = Primary qHTS for inhibitors of MERS-S pseudo-typed particle cell entry (AID 1479149); further: nearly all actives have a fitted effect of over 60% in size
[4] = Primary qHTS for Vero E6 cytotoxicity: counterscreen for inhibitors of SARS-S pseudo-typed particle cell entry (AID 1479150); details: outcome: dose series up to 57.1 µM unless noted
[5] = Cytotoxicity counterscreen for inhibitors of SARS-CoV-2 cell entry (AID 1645845); further: nearly all actives have a fitted effect of over 50% in size
In short: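 Expi293F/hACE2 cells seeded overnight; cpd pin-transferred in DMSO, 1 h preincubation, + media, 48 h 37 C 5% CO2; ATPLite 1step luminescence; normalized to cells and no cells.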

CRL-7250 = normal cell line; assay: qHTS assay to identify novel small-molecules to repurpose for Merkel cell carcinoma treatment (AID 1296009; active means well fitted curve in the direction sought with a large enough effect; an effect the other way counts as inactive or inconclusive; further: nearly all actives have a fitted effect of over 60% in size); details: MCC and control cell lines, CellTiter-Glo viability, 72 h; series mostly up to 92 µM
In short: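 Cells exposed to NPC (8-point) and MIPE (11-point) compound dilutions for 72 hr at 37 degree celsius; viability read by CellTiter-Glo luminescence, normalized to no-cell and DMSO in-plate controls.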

[6] = Confirmatory qHTS for VERO E6 Cytotoxicity Assay: Counterscreen for SARS-CoV-2 CPE Assay (AID 1508605); further: nearly all actives have a fitted effect of over 60% in size
[7] = Confirmatory qHTS for activators (rescue) of SARS-CoV-2 Cytopathic Effect (CPE) (AID 1508606); further: nearly all actives have a fitted effect of over 70% in size; further: potency means the concentration at half of the fitted maximal effect
[8] = qHTS for Inhibitors of the Functional Ribonucleoprotein Complex (vRNP) of Lassa (LASV) Arenavirus: Viability assay - alamar blue signal for LASV Primary Screen (AID 1347083; calls by dose curve; tested in HEK293 reporter line; further: nearly all actives have a fitted effect of over 80% in size; further: potency means the concentration at half of the fitted maximal effect)
[9] = target: Nucleoprotein (Lymphocytic choriomeningitis virus (strain Armstrong)) (UniProt P09992); assay: qHTS for Inhibitors of the Functional Ribonucleoprotein Complex (vRNP) of Lymphocytic Choriomeningitis Arenaviruses (LCMV): LCMV Primary Screen - GLuc reporter signal (AID 1347086); further: nearly all actives have a fitted effect of over 70% in size; further: potency means the concentration at half of the fitted maximal effect
[10] = qHTS for Inhibitors of the Functional Ribonucleoprotein Complex (vRNP) of Lymphocytic Choriomeningitis Arenaviruses (LCMV): Viability assay - alamar blue signal for LCMV Primary Screen (AID 1347085; calls by dose curve; tested in HEK293 reporter line; further: nearly all actives have a fitted effect of over 80% in size)
[11] = Confirmatory qHTS to identify inhibitors of SARS-CoV-2 cell entry (AID 1645844); further: potency means the concentration at half of the fitted maximal effect; nearly all actives have a fitted effect of over 45% in size
In short: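 HEK293-ACE2 cells (Expi293F stably expressing human ACE2) were pretreated with compounds for 1 hr at 37C, then infected with MLV-based particles carrying Wuhan-Hu-1 spike (C-terminal 19-aa truncation). Luciferase luminescence read after 48 hr; normalized to spike PP (100%) and bald PP (0%).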

[12] = Primary qHTS to identify inhibitors of SARS-CoV-2 cell entry (AID 1645846); details: activity change, negative = inhibition: at 57.1 µM (top of the series) unless noted; further: nearly all actives have a fitted effect of over 45% in size
In short: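 Data are normalized to wells receiving SARS-CoV-2-S pseudoparticles and those given bald particles. Entry signal was luciferase luminescence in stable hACE2 Expi293F cells, 48 hr post-infection, after 1 hr compound pretreatment.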

[13] = qHTS for inhibitors of Rabies Virus screened against the NCATS CANVASS Library (AID 1347402)
[14] = P-glycoprotein substrates identified in KB-8-5-11 adenocarcinoma cell line, qHTS therapeutic library screen (AID 1346987; active means well fitted curve in the direction sought with a large enough effect; an effect the other way counts as inactive or inconclusive; further: nearly all actives have a fitted effect of over 65% in size)
In short: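 KB-8-5-11: colchicine-selected sub-line of KB-3-1 over-expressing P-gp; assay medium lacked colchicine. 72 h drug exposure at 37 degree C, CellTiter-Glo.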

[15] = tested on: Zika virus NS2B-NS3 protease (unlinked complex); assay: Primary screen GU Rhodamine qHTS for Zika virus inhibitors: Unlinked NS2B-NS3 protease assay (AID 1347159; active means well fitted curve in the direction sought with a large enough effect; an effect the other way counts as inactive or inconclusive; further: nearly all actives have a fitted effect of over 60% in size)
In short: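 Compounds, tested up to 114 microM, were incubated for 15 minutes with 25 nM unlinked NS2B-NS3 protease at pH 8.0. Cleavage of 1.5 microM Rhodamine110 substrate was then followed by fluorescence for 15 minutes.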

[16] = tested on: Zika virus NS2B-NS3 protease (linked construct); assay: Primary screen NINDS Rhodamine qHTS for Zika virus inhibitors (AID 1347160; active means well fitted curve in the direction sought with a large enough effect; an effect the other way counts as inactive or inconclusive; further: nearly all actives have a fitted effect of over 55% in size)
In short: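 Percent inhibition, normalized to uninhibited and enzyme-free controls, is fitted to a 4-parameter Hill equation. Fluorescence change comes from a 15-min cleavage of 1.5 microM bis-peptide Rhodamine110 substrate by 25 nM linked NS2B-NS3 at room temperature.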

[17] = target: Calcium and integrin-binding protein 1 (Homo sapiens) (UniProt Q99828); assay: Primary qHTS for Identification of Calcium Integrin Binding Protein 1 (CIB1) Competitor (AID 1508620; active means well fitted curve in the direction sought with a large enough effect; an effect the other way counts as inactive or inconclusive;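 further: GST tagged CIB1 binding a fluorescein labelled alphaIIb integrin peptide tracer; top concentration of the series differs between compounds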)
In short: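 Fluorescence polarization competition: CIB1-GST (1 uM final) preincubated with compound 15 min at room temperature, then FITC-labeled alphaIIb peptide (100 nM final) added for another 15 min. Polarization read at Ex 480/Em 540.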

[18] = Primary qHTS for inhibitors of nuclear receptor binding SET domain protein 2 (NSD2) in an isogenic RCH-ACV NSD2 p.E1099K mutant (9B) (AID 1645876; active means well fitted curve in the direction sought with a large enough effect; an effect the other way counts as inactive or inconclusive; further: potency means the concentration at half of the fitted maximal effect; nearly all actives have a fitted effect of over 70% in size)
[19] = Primary qHTS for inhibitors of nuclear receptor binding SET domain protein 2 (NSD2) in an RCH-ACV wild type WT cells (2C) (AID 1645877; active means well fitted curve in the direction sought with a large enough effect; an effect the other way counts as inactive or inconclusive; further: potency means the concentration at half of the fitted maximal effect; nearly all actives have a fitted effect of over 70% in size)
[20] = target: Glutathione peroxidase 1 (Homo sapiens) (UniProt P07203); assay: Primary qHTS Assay for Inhibitors of Recombinant Selenoprotein Glutathione Peroxidase 1 (GPX1) (AID 1845191; active means well fitted curve in the direction sought with a large enough effect; an effect the other way counts as inactive or inconclusive; further: nearly all actives have a fitted effect of over 65% in size)
In short: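 Recombinant GPX1 (10 nM final) was preincubated with compound for 30 min at room temperature, then reacted with 1 mM GSH, 0.5 mM CHP, 0.5 mM NADPH and 100 nM glutathione reductase; NADPH fluorescence (340/450 nm) was read at 0 and 15 min.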

[21] = target: Phospholipid hydroperoxide glutathione peroxidase GPX4 (Homo sapiens) (UniProt P36969); assay: Primary qHTS Assay for Inhibitors of Recombinant Selenoprotein Glutathione Peroxidase 4 (GPX4) (AID 1845192; active means well fitted curve in the direction sought with a large enough effect; an effect the other way counts as inactive or inconclusive; further: nearly all actives have a fitted effect of over 65% in size)
In short: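 GR-coupled readout: 100 nM GR, 1 mM GSH, 0.5 mM NADPH; NADPH fluorescence (ex 340/em 450 nm) read at t=0 and after 15 min RT. GPX4 200 nM, preincubated 30 min with compound; substrate 0.5 mM CHP.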

[22] = target: Luciferin 4-monooxygenase (Photinus pyralis) (UniProt P08659); assay: Primary firefly luciferase (FLuc) qHTS assay for identification of artifact compounds. (AID 1845220; active means well fitted curve in the direction sought with a large enough effect; an effect the other way counts as inactive or inconclusive; further: nearly all actives have a fitted effect of over 60% in size); details: outcome: dose series up to 54.1 µM unless noted
In short: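 qHTS, 15 min compound preincubation with substrate (10 uM luciferin, 10 uM ATP) at RT, then 10 nM FLuc; 5 min; luminescence; % inhibition vs no-enzyme/DMSO controls, 4-parameter Hill fit.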

[23] = Primary fluorescence-based thiol-reactive (MSTI) qHTS assay for identification of artifact compounds. (AID 1845221; active means well fitted curve in the direction sought with a large enough effect; an effect the other way counts as inactive or inconclusive;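 further: thiol-reactive compounds lower the probe fluorescence signal; nearly all actives have a fitted effect of over 65% in size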)
In short: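 In PBS pH 7.4 with 2% DMSO, each compound met 4 uM MSTI for one hour at ambient temperature, shielded from light, before fluorescence detection.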

HeLa = assay: Primary qHTS to identify gynecologic anti-cancer compounds using libraries of approved drugs and bioactive compounds (AID 1345084; active means well fitted curve in the direction sought with a large enough effect; an effect the other way counts as inactive or inconclusive; further: nearly all actives have a fitted effect of over 55% in size); details: Gynecologic cancer cell panel viability, ATPlite luminescence, 48 h; series mostly up to 57.5 µM
In short: (§1)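 Five-concentration response, 48 h; readout is ATP-driven luciferase luminescence.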

JEG-3 = assay: as above; details: Gynecologic cancer cell panel viability, ATPlite luminescence, 48 h; series mostly up to 57.5 µM
In short: as §1

Chain of Nucleoprotein (Lymphocytic choriomeningitis virus (strain Armstrong)) (P09992 whole entry, looked up): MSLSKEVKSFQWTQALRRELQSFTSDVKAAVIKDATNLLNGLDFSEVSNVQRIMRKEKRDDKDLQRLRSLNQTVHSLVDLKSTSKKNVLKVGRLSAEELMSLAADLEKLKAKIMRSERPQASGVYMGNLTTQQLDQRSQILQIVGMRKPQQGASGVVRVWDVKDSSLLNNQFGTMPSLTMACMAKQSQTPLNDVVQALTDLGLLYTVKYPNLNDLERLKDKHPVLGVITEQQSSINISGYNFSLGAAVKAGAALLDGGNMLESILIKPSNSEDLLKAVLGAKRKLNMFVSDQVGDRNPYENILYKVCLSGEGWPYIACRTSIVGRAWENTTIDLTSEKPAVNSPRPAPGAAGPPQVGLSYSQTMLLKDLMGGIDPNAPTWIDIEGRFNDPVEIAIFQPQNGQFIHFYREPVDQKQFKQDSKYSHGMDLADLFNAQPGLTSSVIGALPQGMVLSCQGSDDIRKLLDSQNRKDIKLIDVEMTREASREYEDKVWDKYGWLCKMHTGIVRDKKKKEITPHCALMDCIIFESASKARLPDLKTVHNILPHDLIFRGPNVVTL
Chain of Phospholipid hydroperoxide glutathione peroxidase GPX4 (Homo sapiens) (P36969 whole entry, looked up): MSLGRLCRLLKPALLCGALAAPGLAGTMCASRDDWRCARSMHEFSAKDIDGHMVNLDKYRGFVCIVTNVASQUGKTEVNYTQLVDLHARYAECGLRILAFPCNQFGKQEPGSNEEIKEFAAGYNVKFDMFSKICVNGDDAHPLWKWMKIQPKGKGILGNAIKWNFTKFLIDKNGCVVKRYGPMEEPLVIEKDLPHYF
Chain of Glutathione peroxidase 1 (Homo sapiens) (P07203 whole entry, looked up): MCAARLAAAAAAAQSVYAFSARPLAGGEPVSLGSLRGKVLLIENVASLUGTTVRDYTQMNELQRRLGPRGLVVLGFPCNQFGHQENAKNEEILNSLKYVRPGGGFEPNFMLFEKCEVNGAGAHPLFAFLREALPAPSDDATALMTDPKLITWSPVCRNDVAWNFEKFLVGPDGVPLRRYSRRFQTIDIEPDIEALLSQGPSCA
Chain of Calcium and integrin-binding protein 1 (Homo sapiens) (Q99828 whole entry, looked up): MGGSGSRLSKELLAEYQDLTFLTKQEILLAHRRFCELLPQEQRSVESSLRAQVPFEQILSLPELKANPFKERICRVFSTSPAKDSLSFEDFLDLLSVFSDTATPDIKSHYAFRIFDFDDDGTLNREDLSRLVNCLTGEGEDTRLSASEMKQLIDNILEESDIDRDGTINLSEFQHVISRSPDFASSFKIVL

CC(=O)OC(C)(C)/C=C/C(=O)[C@](C)(O)[C@H]1C(O)C[C@@]2(C)[C@@H]3CC=C4[C@@H](C=C(O[C@@H]5O[C@H](CO)[C@@H](O)[C@H](O)[C@H]5O)C(=O)C4(C)C)[C@]3(C)C(=O)C[C@]12C (stereo partly specified)
inactive: Potency [1] | outcome [2] inactive [at 15.3 µM] | Potency [3] | outcome [4] inactive [at 15.3 µM] | Potency [5] | Potency (CRL-7250)

COc1ccccc1OCCNCC(O)CCOc1cccc2[nH]c3ccccc3c12 (stereo unspecified)
active: Potency [7] 10 µM
inactive: Potency [6] | Potency (CRL-7250)

Cc1[nH]c(/C=C2\C(=O)Nc3ccc(S(=O)(=O)N(C)c4cccc(Cl)c4)cc32)c(C)c1C(=O)N1CCN(C)CC1
inactive: Potency [6] | Potency [7] | Potency [5] | Potency (CRL-7250)

CC=CCC(C)C(O)C1C(=O)NC(CC)C(=O)N(C)CC(=O)N(C)C(CC(C)C)C(=O)NC(C(C)C)C(=O)N(C)C(CC(C)C)C(=O)NC(C)C(=O)NC(C)C(=O)N(C)C(CC(C)C)C(=O)N(C)C(CC(C)C)C(=O)N(C)C(C(C)C)C(=O)N1C (stereo unspecified)
active: Potency [9] 13.7 µM
inactive: Potency [8] | Potency (CRL-7250)

NC(=O)c1ccc2nc(-c3ccc(Oc4ccc(Cl)cc4)cc3)[nH]c2c1
active: Potency [8] 0.769 µM
inactive: Potency [9] | Potency (CRL-7250)

c1cc(OCCN2CCCCC2)cc(-c2n[nH]c3ccc(-c4ncn[nH]4)cc23)c1
inactive: Potency [10] | Potency [5] | Potency (CRL-7250)

CCc1ccc(Cc2ccc3c(c2)[C@]2(OC3)O[C@H](CO)[C@@H](O)[C@H](O)[C@H]2O)cc1
inactive: Potency [1] | outcome [2] | outcome [4] | Potency [5] | Potency (CRL-7250)

Cn1ncc2cc(-c3cnc(N)c(Cl)c3N3CCC4(CCNC4=O)CC3)ccc21
inactive: Potency [5] | Potency (CRL-7250)
active: Potency [7] 2.82 µM

CCOC(=O)[C@H]1O[C@@H]1C(=O)N[C@@H](CC(C)C)C(=O)NCCC(C)C
inactive: Potency [5] | Potency (CRL-7250)
active: Potency [11] 0.0681 µM

CCOc1nc2cccc(C(=O)OCc3oc(=O)oc3C)c2n1Cc1ccc(-c2ccccc2-c2noc(O)n2)cc1
-28.5%: activity change, negative = inhibition [12]
inactive: Potency [1] | outcome [2] | Potency [3] | outcome [4] | Potency [5] | Potency (CRL-7250)

CC(C)c1ccc2c(c1)CCC1[C@](C)(C(=O)O)CCC[C@]21C (stereo partly specified)
inactive: outcome [13] | Potency (CRL-7250)

COc1ccc2c3c1O[C@H]1C[C@@H](O)C=C[C@@]31CCN(C)C2
inactive: Potency [1] | outcome [2] | Potency [3] | outcome [4] | Potency [5] | Potency [12] | Potency (CRL-7250)

CC1=CC2/C=C(\C)CCC(O)C(O)C(O)CC(=O)C23C(=O)NC(CC(C)C)C3C1C (stereo unspecified)
inactive: Potency [14] | Potency [15] | Potency [16] | Potency [17] | Potency [20] | Potency [21] | outcome [22] inactive [at 25.7 µM] | Potency [23] | Potency (HeLa) | Potency (JEG-3)
active: Potency [18] 4.47 µM | Potency [19] 3.17 µM
